Screens as filed in PubChem BioAssay.
Sampled rows, rich in hits. Any-hit rate of the full collection: about 3.5%.
TEAD-YAP inh: TEAD-YAP interaction inhibition, primary screen, TEAD-YAP interaction inhibitor project, luminescence, HEK-TIYL cells. TEAD-Gal4/YAP UAS-luciferase luminescence. inhibition, % at 9.12 µM. 640,000 tested, 1.4% active; in the data active = inhibition above about 32%;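 note: 0% = median of test compound wells and 100% = reference inhibitor wells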
GPR151 ag: activators of human GPR151, primary screen, cell-based, PathHunter beta-arrestin, luminescence; 650,000 tested, 1% active; activation, % at 11.2 µM; G-protein coupled receptor 151 (Homo sapiens), Q8TDV0; AID 1508602, 2020; PathHunter beta-arrestin GPR151 cells; in the data active = activation above about 4.9%;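 note: 0% = median of compound wells and 100% = cells with positive control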
FBW7 act: FBW7 E3 ligase activators, primary screen, biochemical, AlphaScreen, human. AlphaScreen FBW7–phospho-cyclin E peptide binding, activator screen. normalized activity (activation), % at 26.1 µM. 650,000 tested, 0.13% active; in the data active = normalized activity above about 1.9%;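 note: purified mutant Fbw7 with reduced substrate affinity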
MITF inh: MITF inhibitors, primary screen, biochemical, AlphaScreen, human | Microphthalmia-associated transcription factor (Homo sapiens), O75030 | AlphaScreen MITF homodimerization, bead proximity signal | inhibition, % at 2.6 µM | 650,000 tested, 0.91% active; in the data active = inhibition above about 50%;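 note: 0% = vehicle wells with protein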
GPR151 confirm: GPR151 activators, triplicate retest, confirmation, cell-based, PathHunter beta-arrestin, luminescence; shares compounds with GPR151 ag; GPR151 PathHunter beta-arrestin cells, 90 min; % of EA-reagent control over plate median; activation, % at 11.2 µM; 6,700 tested, under 10 active;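 active = mean percent activation across replicates above the confirmation screen cutoff of 4.91%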
GPR119 ag: GPR119 activators in beta-arrestin cells, counter-screen for GPR151 activator project, cell-based, PathHunter beta-arrestin, luminescence, triplicate; shares compounds with GPR151 ag; 90 min; 0 = compound-well median, 100 = enzyme-acceptor control; activation, % at 11.2 µM; 6,700 tested, 0.3% active; AID 1508611, 2020;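 active = mean percent activation in the counterscreen above 29.09%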;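 note: counterscreen on off-target GPR119 to flag nonselective hits from the GPR151 activator screen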
Target sequence (Q8TDV5 whole entry, looked up): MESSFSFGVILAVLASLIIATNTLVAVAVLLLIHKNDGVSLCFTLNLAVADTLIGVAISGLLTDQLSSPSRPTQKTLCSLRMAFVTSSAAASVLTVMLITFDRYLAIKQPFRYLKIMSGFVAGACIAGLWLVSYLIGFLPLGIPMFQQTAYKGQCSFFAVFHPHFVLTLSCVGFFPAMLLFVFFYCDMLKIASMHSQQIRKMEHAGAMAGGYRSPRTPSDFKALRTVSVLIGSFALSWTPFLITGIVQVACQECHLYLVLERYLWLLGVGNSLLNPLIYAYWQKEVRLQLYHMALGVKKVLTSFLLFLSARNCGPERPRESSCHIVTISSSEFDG
Numbers without * were called inactive; x = no result shown.

SMILES | TEAD-YAP inh | GPR151 ag | FBW7 act | MITF inh | GPR151 confirm | GPR119 ag
O=C1NC(CC(=O)N2CCC(C(=O)c3nc4ccccc4s3)CC2)c2ccccc21 (centres undefined) | 6 | 5.1* | 1 | 9 | -1 | -7
O=C(NC1CCS(=O)(=O)C1)/C(=C/c1cn(-c2ccccc2)nc1-c1cccs1)NC(=O)c1ccccc1 (centres undefined) | 16 | 5.8* | 0 | -7 | 2 | 15
CC(C)c1c(C(=O)Nc2ccccc2)c(-c2ccccc2)c(-c2ccc(F)cc2)n1CC[C@@H](O)C[C@@H](O)CC(=O)O | x | 5.2* | 0 | -4 | 0 | -15
COc1ccc(C)cc1NC(=O)C(=O)NNC(=O)COc1ccc(Cl)cc1 | -5 | 1 | 0 | 0 | x | x
COc1ccc(C(=O)NC2CC2)cc1OC1CCN(C2CCCCCC2)CC1 | 0 | 0 | 0 | 3 | x | x
Cc1nc2ccccn2c1C(=O)NCCCN1CCOCC1 | 1 | 4.9* | 0 | -3 | 0 | 1
C=CCNCCCOc1ccc(C(C)(C)C)cc1C | -7 | -1 | 0 | 32 | x | x
CCOc1ccc(NC(=O)c2cccnc2)c([N+](=O)[O-])c1 | 46* | 5.8* | 0 | 0 | 1 | 8
CCOC(=O)c1sc(NC(=O)c2ccccc2)nc1C | -59 | -1 | 0 | -1 | x | x
COc1cc(Cl)c(S(=O)(=O)N2CCN(Cc3ccccc3)CC2)cc1Cl | 5 | 6.5* | 0 | 11 | 0 | -17
Cc1cccc(N(CC(=O)NC(C)C)S(=O)(=O)c2ccccc2)c1C | 2 | -1 | 0 | 7 | x | x
COc1cc(S(=O)(=O)N2CC(C)OC(C)C2)ccc1Br (centres undefined) | -4 | -1 | 0 | 3 | x | x
CCN(CC)Cc1c(C(=O)N/N=C/c2cccc([N+](=O)[O-])c2)nnn1-c1nonc1N | -10 | 9.9* | 0 | -11 | 0 | -1
COc1ccc(CCNc2cc(Nc3cnccn3)ncn2)cc1 | 3 | -1 | 0 | 12 | x | x
Cc1cccc(OCC(=O)Nc2cccc(O)c2)c1 | -18 | 5.9* | 0 | -10 | 0 | -9
COc1ccc(OC)c(/C=C2\SC(=Nc3ccccc3)NC2=O)c1 | 8 | 0 | 0 | 6 | x | x
O=C1CCC([N+](=O)[O-])C(c2ccc3c(c2)OCO3)N1 (centres undefined) | -2 | 7.7* | 0 | -6 | 0 | 13
COc1ccc(CCNc2cc(C)nc(Nc3ccc4ncccc4c3)n2)cc1 | 47* | 7.0* | 0 | 7 | 1 | 20
CCn1ccnc1CN1CCN(Cc2ccc(F)cc2)C(CCO)C1 (centres undefined) | -5 | 13* | 0 | -1 | 1 | -1
COc1ccccc1N1CCN(S(=O)(=O)c2cc(C)sc2C)CC1 | 5 | 6.1* | 0 | 16 | 1 | 1
Cn1cnc2scc(-c3ccc(Cl)cc3)c2c1=O | -5 | 1 | 1 | 24 | x | x
CC(C)(C)OC(=O)NCC(=O)NC(Cc1ccc(OCc2ccccc2)cc1)C(N)=O (centres undefined) | -7 | 5.1* | 0 | -1 | 2 | 10
c1ccc(CN2CCC(=NNc3nc4ccccc4[nH]3)CC2)cc1 | -11 | -1 | 0 | 43 | x | x
CCN1CCN(C(c2ccccc2)c2sc3nc(-c4ccco4)nn3c2O)CC1 (centres undefined) | 3 | 5.3* | 0 | -12 | -1 | 2
Cc1ccc(CNC(=O)C(C)SCc2ccccc2)cc1 (centres undefined) | -2 | 8.1* | 0 | -7 | 0 | 12
SMILES | TEAD-YAP inh | GPR151 ag | FBW7 act | MITF inh | GPR151 confirm | GPR119 ag
C=CCn1c(SC(C)C)nc2c1c(=O)n(C)c(=O)n2C | -1 | 8.6* | 0 | 3 | 0 | 3
O=C1NC2(CCCCCC2)Cc2ccccc21 | -14 | 7.9* | 0 | -6 | 0 | 1
O=C(N/N=C/c1ccc(O)cc1O)c1ccc(O)cc1 | -22 | -2 | -1 | -1 | x | x
COc1ccc2[nH]c3c(=O)n(CCCC(=O)Nc4ccccc4)c(=S)[nH]c3c2c1 | 3 | 7.7* | 0 | -1 | -1 | -7
COc1ccc(CN2CCN(C3CCN(Cc4ccccc4)CC3)CC2)cc1OCc1ccccc1 | 4 | -1 | 0 | 29 | x | x
CCCS(=O)(=O)N1CCN(Cc2nc(C(C)(C)C)cs2)CC1 | -1 | 8.8* | 0 | -2 | 1 | 4
Cc1ccc(S(=O)(=O)N2C(=O)CCC2C(=O)O/N=C(\N)c2ccccc2)cc1 (centres undefined) | -10 | 8.4* | 0 | 5 | 0 | -4
O=C(O)c1ccc2nsnc2c1 | -8 | 3 | 0 | 1 | x | x
CC1(C)C2CCC1(C)C(Nc1ccc(N)c([N+](=O)[O-])c1)(S(=O)(=O)O)C2[n+]1ccccc1 (centres undefined) | 0 | 5.6* | 0 | 4 | -1 | -8
COC(=O)c1cn(NC(=O)/C=C/c2ccc(Br)cc2)c(=O)c2ccccc12 | -5 | 7.8* | 0 | 2 | 0 | -5
CC1CCN(c2ncnc(N)c2[N+](=O)[O-])CC1 | 28 | 3 | 0 | 18 | x | x
COc1ccc(C(=O)NC2CC2)cc1OC1CCN(C2CCC2)CC1 | -15 | 7.0* | 0 | 7 | 0 | 1
CCC1(CCC(=O)NCC2(c3ccccc3)CCOCC2)CCC(=O)N1 (centres undefined) | -8 | 9.5* | 0 | -4 | 0 | -1
CCCn1c(=O)c2c(nc3n(-c4cccc(C)c4)c(C)cn23)n(C)c1=O | 6 | -1 | 0 | 5 | x | x
O=C(c1ccccc1Cl)N1N=C(c2cccnc2)CC1c1ccccc1O (centres undefined) | 15 | 6.7* | 0 | 9 | -1 | 6
COc1cc(/C=C(\C#N)c2nc3ccccc3n2C)cc(Br)c1O | -1 | 0 | 0 | 5 | x | x
COc1ccc(S(=O)(=O)NCc2ccncc2)cc1OC | 8 | 5.4* | 0 | -25 | 1 | -6
COc1ccc(Cc2nnc(SCC(=O)Nc3ccccc3OC)n2-n2cccc2)cc1 | 17 | 11* | 0 | 3 | -1 | -18
O=C(c1cccn2c(=O)c3ccc(Cl)cc3nc12)N1CCc2ccccc2C1 | -3 | 0 | 0 | 3 | x | x
CC(=O)c1ccc(NC(=O)CN2CCCc3ccccc32)cc1 | 5 | 0 | 0 | -3 | x | x
OC1(c2cccc(C(F)(F)F)c2)CCN(Cc2nnnn2CCc2ccccc2)CC1 | 1 | -1 | 1 | -16 | x | x
c1cncc(-c2nc3c4ccccc4nc(NC4CCCCC4)n3n2)c1 | -3 | 0 | 0 | 15 | x | x
